Test results as given in PubChem BioAssay.
The source made the active and inactive calls. The rule behind the calls is not given here.

Test: blockers of DNA damage checkpoint Chk1 activation – imaging, HeLa, hydroxyurea, phospho-Chk1 antibody, percent positive cells, primary screen (AID 1186)
Details: hydroxyurea-induced phospho-Chk1 immunofluorescence imaging, higher = more signal

SMILES	z-score
C=CCN1C(=O)[C@@]2(Cc3ccccc31)N=C(c1ccc(OCCCO)cc1)O[C@H]2c1ccccc1	-0.456 (inactive)
CC(C)C(O)C1C=CC2C(=O)N(c3ccccc3)C(=O)C2N1Nc1ccc([N+](=O)[O-])cc1 (centres undefined)	0.659 (inactive)
COC(=O)[C@H](Cc1ccccc1)N[C@@H](/C=C/C1CC1)[C@H](O)Cc1ccccc1	-0.157 (inactive)
O=C1O[C@H](c2ccccc2)[C@H](c2ccccc2)N2[C@H]1[C@@H](C(=O)N1CCCCCCC1)[C@]1(C(=O)Nc3ccc(C#CC4=CCCCC4)cc31)[C@H]2c1ccc(OCCO)cc1	0.606 (inactive)
CCOC(=O)C[C@H]1[C@H](OC(=O)c2ccc(C(=O)c3ccccc3)cc2)[C@@H](NC(=O)c2ccccc2)c2cc(OCCCO)ccc2N1C(=O)Cc1ccc(OC)cc1	0.119 (inactive)
COc1ccc([Si](C)(C)[C@H]2[C@H](CCO)O[C@@]3(C(=O)N(Cc4ccc(N(C=O)c5ccccc5)cc4)c4ccccc43)[C@@H]2C)cc1	1.27 (inactive)
CC(C)c1ccc(NN2C(C(O)c3ccc(B(O)O)cc3)C=CC3C(=O)N(c4ccccc4)C(=O)C32)cc1 (centres undefined)	-0.337 (inactive)
COc1ccc(CCNC(=O)[C@@]2(Sc3ccc(C)cc3)CC(=O)N(C3Cc4ccccc4C3)[C@@H]2c2ccc(CO)cc2I)cc1	0.136 (inactive)
COCCOC(=O)N1C(=O)[C@@]2(c3ccccc31)[C@H](c1ccc(O)cc1)N1[C@H](c3ccccc3)[C@H](c3ccccc3)OC(=O)[C@H]1[C@@H]2C(=O)Nc1nc2ccccc2s1	-0.0228 (inactive)
